About 83,000 compounds went through this panel and 20% of them were active in at least one assay; those are over-represented in the sample as a whole.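 Cells were grown in 96-well plates and exposed to the test compound at a single concentration for 48 hours; results are reported as percent growth, with values below 10 considered active.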 Activity calls are given as the source filed them.

The subject of this assay is HL-60(TB) leukemia. As to the kind of experiment: NCI-60 one-dose screen, 48 h (100 = growth as untreated, 0 = no growth, -100 = all killed). The settings on record: 10 µM unless noted. Here is the method:
Growth inhibition of the HL-60(TB) human tumor cell line is measured as a screen for anti-cancer activity. Cells are grown in 96 well plates and exposed to the test compound for 48 hours. Compounds are tested at a single concentration, which is 10^-5 M for most compounds. The reported endpoint is percent growth (GI% or GIPRCNT), where numbers from 0 - 100% represent growth inhibition, and numbers from -100% - 0 represent cell death. For example, a value of 40 represents 60% growth inhibition. A value of 0 means no net growth occurred over the course of the experiment. A value of -40 indicates 40% of cells at the beginning of the experiment died by the end of the experiment. A value of -100 means all cells are dead at the end of the experiment.
NCI-60 Human Tumor Cell Lines Screen was performed using the standard one-dose NCI protocol, which is described in more detail at https://dtp.cancer.gov/discovery_development/nci-60/default.htm.
Compounds with GIPRCNT values below 10 were considered active. Activity score was based on GIPRCNT using the following formula: […]
Score is 0 for GIPRCNT values of 100 or above, 50 for GIPRCNT values of 0, and 100 for GIPRCNT values of -100.
Regarding `CC(=O)OCc1cc[c]([Hg][Cl])o1`, the growth was -25.1% (active).

On to `CC1(C)CN1P(=O)(N1CC1(C)C)N1CC1(C)C` (stereo not given), for which the growth is 90% (inactive).

For the compound `COc1cc(C=Nc2cc(Cl)cc(Cl)c2)ccc1N(CCCl)CCCl`, the growth is 88.1% (inactive).

As to `CN1CC(=O)N(O)C1(C)c1cccnc1` (stereo not given), the growth was 92.2% (inactive).

`O=C1C2CCC1C(N1CCCC1)CC2` (stereo not given): the growth is 97.2% (inactive).

Regarding `C1CCC([PH+](C2CCCCC2)C2CCCCC2[PH+](C2CCCCC2)C2CCCCC2)CC1.O=C(C1[CH-]CCCC1)C1CCCC[N-]1.[Au]` (stereo not given), the growth is -39.2% (active).

As for `Nc1ccc2c(c1)Cc1cc(Br)ccc1-2`, the growth is 47.8% (inactive).

With `CCOC(=O)[C@@H](C)C[C@H](Cc1ccccc1)NC(=O)c1csc([C@@H](C[C@H](C(C)C)N(C)C(=O)[C@@H](NC(=O)[C@H]2C[C@H](O)CCN2C)C(C)C)OC(C)=O)n1`, the growth was -27.1% (active).

As for `CC(C)(C)C(=O)OCOP(=O)(NCc1ccccc1)C1CCCN(O)C1=O` (stereo not given), the growth was 52.2% (inactive).

On to `COC(=O)[C@@H](C)C[C@H](Cc1ccccc1)NC(=O)c1csc([C@@H](C[C@H](C(C)C)N(C)C(=O)[C@@H](NC(=O)C23CC(NC(C)=O)(C2)C3)C2CC2)OC(C)=O)n1`, for which the growth was -17.2% (active).

Take `N#CC1(c2ccccc2)CCN(Cc2ccccc2)CC1`: the growth is 102% (inactive).

Consider `C[CH2][Sn]([Cl])([Cl])[CH2]C.Oc1ccccc1C=NCCN=Cc1ccccc1O`, for which the growth was 113% (inactive).

As for `CC12CCC(O)CC1=CCC1C2CCC2(C)C(O)CCC12` (stereo not given), the growth was 115% (inactive).

`CCOC(=O)[C@@H](C)C[C@H](Cc1ccccc1)NC(=O)c1csc([C@@H](C[C@H](C(C)C)N(C)C(=O)[C@H](CC)NC(=O)[C@H]2CCCCN2C)OC(C)=O)n1`: the growth was -26.4% (active).

As for `COC(=O)[C@@]1(C)CC[C@]2(C)CC[C@]3(C)C4=CC=C5C(=CC(=O)C(O)=C5C)[C@]4(C)CC[C@@]3(C)[C@@H]2C1`, the growth was -53.1% (active).

Take `COC(=O)[C@@H](C)C[C@H](Cc1ccccc1)NC(=O)c1cccc([C@@H](C[C@H](C(C)C)N(C)C(=O)[C@@H](NC(=O)[C@H]2CCCCN2C)C(C)C)OC(C)=O)n1`: the growth is -28.6% (active).

In the case of `COP(=O)(OC)C(O)c1ccc(Cl)cc1` (stereo not given), the growth is 98.9% (inactive).

As for `CC(C)(NC(=O)O[C@@H]1CN2CCC1CC2)c1csc(-c2ccc(F)cc2)n1`, the growth is 90% (inactive).

Consider `COc1cc2c(cc1OCCCn1c(-c3ccccn3)nc3ccccc31)N=C[C@@H]1CCCN1C2=O`, for which the growth is -21.7% (active).

For the compound `Cc1cc(C)c(CBr)c(C)c1`, the growth was 59.7% (inactive).

As to `O=C(Nc1ccc(Cl)cc1)Nc1nccs1`, the growth is -18.6% (active).

Turning to `C1CCC([PH+](C2CCCCC2)C2CCCCC2[PH+](C2CCCCC2)C2CCCCC2)CC1.[Au].[CH-]1CCCCC1CC1CCCC[N-]1` (stereo not given), the growth is -32.3% (active).

As for `CC1=C(CNO)C2=C(C)C3(CC3)[C@@](C)(O)C(=O)C2=C1`, the growth is 8.14% (active).

As to `CC(CO)NC1CCCCC1` (stereo not given), the growth was 116% (inactive).

As to `Oc1c(O)c(Cl)c(Cl)c(Cl)c1Cl`, the growth was 24.9% (inactive).

On to `CC(C)=CCc1c(O)c(C(=O)CC(C)C)c(O)c2c(-c3ccccc3)cc(=O)oc12`, for which the growth was 27.5% (inactive).

On to `C/C(=C\c1ccn(-c2ccc(N)c(F)c2)n1)[C@@H]1C[C@@H]2O[C@]2(C)CCC[C@H](C)[C@H](O)[C@@H](C)C(=O)C(C)(C)[C@@H](O)CC(=O)O1`, for which the growth was 5.44% (active).

With `COc1ccc([As]=[As]c2ccc(OC)c(NCS(=O)(=O)O)c2)cc1NCS(=O)(=O)O` (stereo not given), the growth is -7.43% (active).

In the case of `CC12CC(=O)C3(SC#N)C(CCC4=CC(=O)CCC43C)C1CCC2=O` (stereo not given), the growth was 43.2% (inactive).

On to `COc1cccc(/C=C/[N+](=O)[O-])c1`, for which the growth is 17.4% (inactive).

Regarding `CCCCC1(CCC)C(=O)NC(=S)NC1=O`, the growth is 95.5% (inactive).

Take `O=[As](O)(O)c1ccccc1[As](=O)(O)O`: the growth is 113% (inactive).

As to `Cc1ccc(C(=O)NCCCOc2ccc(N)cc2Cl)cc1S(=O)(=O)F`, the growth is 98.8% (inactive).

As for `C/C(=C\c1ccn(-c2ccccc2N)n1)[C@@H]1C[C@@H]2O[C@]2(C)CCC[C@H](C)[C@H](O)[C@@H](C)C(=O)C(C)(C)[C@@H](O)CC(=O)O1`, the growth is 9.72% (active).

Turning to `O=C(c1cccc(O)c1O)c1cn(Cc2ccc(F)cc2)c2cccc(O)c12`, the growth is -32.8% (active).

As for `C[C@]12CC[C@@H]3c4ccc(Oc5nc(N6CC6)nc(N6CC6)n5)cc4CC[C@H]3[C@@H]1CCC2=O`, the growth was -35.6% (active).

With `CCCC(C)C1(CC)C(=O)NC(=O)N(C)C1=O` (stereo not given), the growth is 94.8% (inactive).

On to `C[C@]12CCc3nc(Nc4ccccc4F)sc3C1=CC[C@@H]1[C@@H]2CC[C@]2(C)C(=O)CC[C@@H]12`, for which the growth was 34.2% (inactive).

For `CC(C)CCC1(CCCl)C(=O)NC(=O)NC1=O`, the growth is 108% (inactive).

Consider `COc1cc2c(c(OC)c1OC)-c1ccc([O-])c(=O)cc1[C@@H](NC(C)=O)CC2.COc1cc2c(c(OC)c1OC)-c1ccc([O-])c(=O)cc1[C@@H](NC(C)=O)CC2.[Cu+2]`, for which the growth is -44.9% (active).

For the origin of these results see PubChem BioAssay (NCI).
